# Reference: PubChem BioAssay (NCATS)
# Results filed as inconclusive are left out. Where a call stands in place of a potency, no number is given. Activity calls are given as the source filed them. Calls follow the shape of the dose curve; as a rule, active = well fitted curve in the direction sought with a large enough effect; inconclusive = small, poorly fitted or top-dose-only effect, or another doubt; inactive = no such curve, though single readings can be large; an effect the other way counts as inactive or inconclusive.
# Legend:
# [1] = target: N-terminal Xaa-Pro-Lys N-methyltransferase 1 (Homo sapiens) (UniProt Q9BV86); experiment: qHTS Assay for Inhibitors of N-terminal methyltransferase 1 (NTMT1): LOPAC validation of the NTMT1 SAHH-coupled ThioGlo3 Assay (AID 1347143);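 also: SAH from peptide methylation measured as thiol fluorescence via SAHH coupling and ThioGlo3; nearly all actives have a fitted effect of over 70% in size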; also: potency is read from the fitted curve at half-maximal effect
# Chain of N-terminal Xaa-Pro-Lys N-methyltransferase 1 (Homo sapiens) (Q9BV86 whole entry, looked up): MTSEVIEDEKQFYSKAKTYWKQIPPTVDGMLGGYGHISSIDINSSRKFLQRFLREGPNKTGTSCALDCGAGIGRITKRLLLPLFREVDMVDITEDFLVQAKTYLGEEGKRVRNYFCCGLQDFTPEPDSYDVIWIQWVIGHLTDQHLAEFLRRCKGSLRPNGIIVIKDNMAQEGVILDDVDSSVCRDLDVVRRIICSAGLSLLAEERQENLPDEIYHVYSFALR
# How it was run: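 Steps: dispense 125nM NTMT1; pin-transfer test compounds at several concentrations, with 1uM RCC1-6 peptide as control; incubate 1 min; start with reagent holding 100uM SAM, 10uM SAHH, 15uM ThioGlo3; read at 0 and 30 min.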
# [2] = test system: Zika virus NS2B-NS3 protease (unlinked); experiment: Optimization of GU AMC qHTS for Zika virus inhibitors: Unlinked NS2B-NS3 protease assay (AID 1347151); also: nearly all actives have a fitted effect of over 80% in size; also: potency is read from the fitted curve at half-maximal effect
# How it was run: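 Percent inhibition is derived from the 15-min change in AMC fluorescence, normalized against no-inhibitor and no-enzyme controls, then fitted to a 4-parameter Hill curve. Aprotinin was the intraplate control.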
# [3] = test system: Zika virus NS2B-NS3 protease; experiment: Primary screen GU AMC qHTS for Zika virus inhibitors (AID 1347154); also: nearly all actives have a fitted effect of over 70% in size
# How it was run: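 Unlinked Zika NS2B hydrophilic domain–NS3 protease complex at 25 nM in 10 mM Tris-HCl pH 8.0, 0.01% Tween 20, with an AMC peptide substrate. Fluorescence change (340/450 nm) over 15 min at room temperature, normalized to controls, fitted to 4-parameter Hill.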
# [4] = test system: Zika virus NS2B-NS3 protease (linked construct); experiment: Confirmatory screen NINDS AMC qHTS for Zika virus inhibitors (AID 1347152); also: potency is read from the fitted curve at half-maximal effect; nearly all actives have a fitted effect of over 70% in size
# How it was run: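 In this dose-response qHTS, AMC release from 10 microM Bz-Nle-KRR-AMC by 1 nM linked protease is measured over 15 minutes (about 20% conversion) at pH 8.0. Percent inhibition is fitted to a 4-parameter Hill curve.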
# Furin (Homo sapiens) = Furin (Homo sapiens) (UniProt P09958); experiment: Furin counterscreen qHTS for Zika virus inhibitors (AID 1347149); also: nearly all actives have a fitted effect of over 70% in size; also: potency is read from the fitted curve at half-maximal effect
# Chain of Furin (Homo sapiens) (P09958 whole entry, looked up): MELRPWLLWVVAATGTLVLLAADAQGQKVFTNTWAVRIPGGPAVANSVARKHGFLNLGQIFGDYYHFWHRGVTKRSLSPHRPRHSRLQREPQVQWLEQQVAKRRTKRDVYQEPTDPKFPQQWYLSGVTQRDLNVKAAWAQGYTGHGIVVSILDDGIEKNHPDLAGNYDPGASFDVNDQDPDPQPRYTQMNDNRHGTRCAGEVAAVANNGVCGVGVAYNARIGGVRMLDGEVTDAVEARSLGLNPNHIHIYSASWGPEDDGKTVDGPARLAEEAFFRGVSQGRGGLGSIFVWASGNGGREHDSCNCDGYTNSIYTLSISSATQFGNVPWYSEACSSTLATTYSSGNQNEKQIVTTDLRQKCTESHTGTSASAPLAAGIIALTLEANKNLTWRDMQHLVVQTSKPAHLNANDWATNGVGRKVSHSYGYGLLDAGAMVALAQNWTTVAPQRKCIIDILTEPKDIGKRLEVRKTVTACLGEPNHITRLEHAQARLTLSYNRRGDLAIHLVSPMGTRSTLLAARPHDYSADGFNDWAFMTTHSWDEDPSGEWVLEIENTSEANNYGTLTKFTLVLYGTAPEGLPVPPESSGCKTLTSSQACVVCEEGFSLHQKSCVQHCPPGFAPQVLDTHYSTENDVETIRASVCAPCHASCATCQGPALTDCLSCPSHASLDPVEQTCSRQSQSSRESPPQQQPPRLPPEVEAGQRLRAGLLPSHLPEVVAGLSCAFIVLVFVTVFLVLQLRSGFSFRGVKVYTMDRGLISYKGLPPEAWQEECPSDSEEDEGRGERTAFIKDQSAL
# How it was run: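 Counterscreen measures cleavage of 2 microM BOC-RVRR-AMC, below its ~15 microM Km, by 5 nM full-length human furin at pH 7.0 after a 15-min compound preincubation. Inhibition derives from the 15-min fluorescence increase at 37C.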
# [5] = test system: Zika virus NS2B-NS3 protease (unlinked complex); experiment: Confirmatory screen GU AMC qHTS for Zika virus inhibitors (AID 1347153); also: nearly all actives have a fitted effect of over 70% in size
# How it was run: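 Noncovalent NS2B hydrophilic domain/NS3 protease complex (25 nM) in 10 mM Tris-HCl pH 8.0, 0.01% Tween 20 was preincubated 15 min at room temperature with compounds. Then 10 µM AMC substrate (Km 18.3 µM) was added; fluorescence was read over 15 min and fitted to a 4-parameter Hill equation.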
smiles,measurement,setting,value
CN1[C@@H](CC(=O)c2ccccc2)CCC[C@H]1C[C@H](O)c1ccccc1,Potency,[1],inactive
same,Potency,[2],inactive
same,Potency,[3],inactive
Cc1ccc(O)c(N=Nc2ccccc2)n1,Potency,[1],50.1 µM (active)
same,Potency,[2],inactive
same,Potency,[3],inactive
CCCN(CC1CC1)c1nc(C)nc(Nc2c(Cl)cc(Cl)cc2Cl)c1Cl,Potency,[1],inactive
same,Potency,[2],inactive
same,Potency,[3],inactive
CC(C)Cc1ccc([C@H](C)C(=O)O)cc1,Potency,[1],inactive
same,Potency,[2],inactive
Cc1ccc(S(=O)(=O)/C=C/C#N)cc1,Potency,[1],5.62 µM (active)
same,Potency,[2],inactive
same,Potency,[3],inactive
CCCCCCCCCCCCCCCC(=O)OC(CC(=O)O)C[N+](C)(C)C (stereo not drawn),Potency,[1],inactive
same,Potency,[2],inactive
same,Potency,[3],inactive
CC12C(=O)OC(=O)C1(C)C1CCC2O1 (stereo not drawn),Potency,[1],inactive
same,Potency,[2],inactive
same,Potency,[3],inactive
O=C(Nc1ccncc1)c1cc([N+](=O)[O-])ccc1Cl,Potency,[1],inactive
same,Potency,[2],inactive
same,Potency,[3],inactive
O=C(CCCCCN1CCN(c2ccccc2-c2ccccc2)CC1)NC1CCCc2ccccc21 (stereo not drawn),Potency,[1],79.4 µM (active)
same,Potency,[2],23.8 µM (active)
O=S(=O)(c1cccc2c(I)cccc12)N1CCCNCC1,Potency,[1],39.8 µM (active)
same,Potency,[2],inactive
same,Potency,[3],inactive
CN(C)C(N)=NCCC[C@H](N)C(=O)O,Potency,[1],inactive
same,Potency,[2],inactive
O=C(O)CCCC[C@@H]1CCSS1,Potency,[1],inactive
same,Potency,[2],inactive
O=[N+]([O-])c1ccc2c(c1)S(=O)(=O)C=C2,Potency,[1],44.7 µM (active)
same,Potency,[2],inactive
same,Potency,[3],inactive
CCCCCCCC/C=C\CCCCCCCC(=O)NCCO,Potency,[1],inactive
same,Potency,[2],inactive
same,Potency,[3],inactive
O=C(Nc1ccc2c(c1)CCN(Cc1ncn[nH]1)C2)c1ccccc1-c1ccc(C(F)(F)F)cc1,Potency,[1],inactive
same,Potency,[2],inactive
Oc1ccc(C2CNCc3sccc32)cc1O (stereo not drawn),Potency,[1],35.5 µM (active)
same,Potency,[2],inactive
C[C@@H](CN1CCC(Cc2ccccc2)CC1)[C@@H](O)c1ccc(O)cc1,Potency,[1],inactive
same,Potency,[2],inactive
same,Potency,[3],inactive
CCCC(CCC)C(=O)OC1CC2CCC(C1)[N+]2(C)C (stereo not drawn),Potency,[1],inactive
same,Potency,[2],inactive
CC(C)NC[C@H](O)COc1cccc2[nH]ccc12,Potency,[1],inactive
same,Potency,[2],inactive
same,Potency,[3],inactive
NCCCCC(=O)O,Potency,[1],inactive
same,Potency,[2],inactive
COc1cc(SC)ccc1C(=O)N1CCC(Cc2ccccc2)CC1,Potency,[1],inactive
same,Potency,[2],inactive
same,Potency,[3],inactive
OC[C@H]1O[C@@H](n2cnc3c(NC4CCCCC4)ncnc32)[C@H](O)[C@@H]1O,Potency,[1],inactive
same,Potency,[2],inactive
same,Potency,[3],inactive
O=C(O)c1cc(=O)c2c(Cl)cc(Cl)cc2[nH]1,Potency,[1],inactive
same,Potency,[2],inactive
same,Potency,[3],inactive
COC(=O)c1c(C)[nH]c(C)c1C(=O)c1ccccc1Cc1ccccc1,Potency,[1],inactive
same,Potency,[2],inactive
same,Potency,[3],inactive
NCCCCCCCCCCN,Potency,[1],inactive
same,Potency,[2],inactive
Cn1c(=O)c2[nH]c(-c3ccccc3)nc2n(C)c1=O,Potency,[1],79.4 µM (active)
same,Potency,[2],4.74 µM (active)
same,Potency,[4],21.5 µM (active)
CCOC(=O)C1=C(C)NC(C)=C(C(=O)OCC)C1c1c(F)c(F)c(F)c(F)c1F,Potency,[1],79.4 µM (active)
same,Potency,[2],23.8 µM (active)
COc1cccc(C(=O)NCCN2CCN(c3ccc(Cl)cc3)CC2)c1,Potency,[1],inactive
same,Potency,[2],inactive
N#C/C(=C\c1ccc(O)c(O)c1)C(=O)c1ccc(O)c(O)c1,Potency,[1],31.6 µM (active)
same,Potency,[2],1.19 µM (active)
CCC(CO)Nc1nc(NCc2ccccc2)c2ncn(C(C)C)c2n1 (stereo not drawn),Potency,[1],inactive
same,Potency,[2],inactive
NC[C@@H]1O[C@H](C23CC4CC(CC(C4)C2)C3)Cc2c1ccc(O)c2O,Potency,[1],50.1 µM (active)
same,Potency,[2],inactive
same,Potency,[3],inactive
O=C(Nc1ccc2[nH]ncc2c1)C1CCC1,Potency,[2],inactive
CCN1/C(=C/C(C)=O)Sc2ccc(OC)cc21,Potency,[2],inactive
O=C1NCc2c1c1c3ccccc3[nH]c1c1[nH]c3ccccc3c21,Potency,[2],23.8 µM (active)
O=C(c1ccc(Cl)cc1)N1CCN(c2ccc([N+](=O)[O-])c3ncccc23)CC1,Potency,[2],inactive
CCCCC#Cc1nc(NC)c2ncn([C@@H]3O[C@H](CO)[C@@H](O)[C@H]3O)c2n1,Potency,[2],inactive
CC(C)(C=O)Cc1cc(C(C)(C)C)c(O)c(C(C)(C)C)c1,Potency,[1],inactive
same,Potency,[3],inactive
O=c1[nH]c2cc(C(F)(F)F)ccc2n1-c1cc(C(F)(F)F)ccc1O,Potency,[1],inactive
same,Potency,[3],inactive
OCC1O[C@H]([S-])[C@H](O)[C@@H](O)[C@@H]1O.[Au+] (stereo partly drawn),Potency,[2],inactive
O=C(c1cc(O)c(O)c([N+](=O)[O-])c1)c1ccccc1F,Potency,Furin (Homo sapiens),inactive
same,Potency,[2],2.99 µM (active)
same,outcome,[5],inactive
O=C(O)CC1CCCc2ccccc2C1O (stereo not drawn),Potency,[2],inactive
CCCCCCCCCCCCCCCCCCN(CCCCCCCCCCCCCCCCCC)CCCN(CCO)CCO,Potency,[2],inactive
COc1ccc(Br)cc1S(=O)(=O)NC(=O)/C=C/c1ccccc1Cc1ccc2ccccc2c1,Potency,Furin (Homo sapiens),27 µM (active)
same,Potency,[2],5.32 µM (active)
same,Potency,[4],10.8 µM (active)
